According to PubChem BioAssay (NCI):
About 79,000 compounds went through this panel and 15% of them were active in at least one assay; those are over-represented in the sample as a whole. Values without a mark were called inactive. Calls of active or inactive are those of the source. Rule as the data show it: active = growth inhibition above about 70%; inactive = the rest.

Test: NCI Yeast Anticancer Drug Screen. Data for the rad50 strain (AID 155);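 also: 0% = growth of vehicle-only cultures of the same strain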
Details: S. cerevisiae rad50 strain growth inhibition; at 50.0 µM; hits give high values
Procedure, shortened: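 Compounds were tested on a yeast strain with an engineered DNA damage repair alteration; the reported value is growth inhibition normalised to vehicle treatment.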
Work on CN(C)C(C)(C)CC(C)(C)C yielded a growth inhibition of 35.7%.
COc1ccccc1N=Nc1c(O)ccc2cc(S(=O)(=O)O)ccc12 gave a growth inhibition of -14.7%.
For Sc1ccc(Nc2c3ccccc3nc3ccccc23)cc1, the growth inhibition was 28.4%.
Molecule CN(C)CCN(C)CC(C)(C)C(=O)/C=C/c1ccc(Cl)cc1 has a growth inhibition of 27.9%.
For OCC(O)C(O)C(O)C(O)/C=N/O (stereo unspecified), the growth inhibition was 1.4%.
Work on O=C(CC(=O)c1ccccc1O)c1ccccc1 yielded a growth inhibition of 31.4%.
Work on Cc1cccc([N+](=O)[O-])c1Cl yielded a growth inhibition of -39.2%.
Work on CCN(CC)CCNc1ccc(CO)c2sc3ccccc3c(=O)c12 yielded a growth inhibition of -16.1%.
CC1CCC(C(=O)O)N1 (stereo unspecified) gave a growth inhibition of 29.6%.
In the case of CC(C)(N)COS(=O)(=O)O, the growth inhibition is reported as -14.6%.
Work on Oc1ccccc1O yielded a growth inhibition of 11.7%.
CCCCN(CCCC)CCCO showed a growth inhibition of -14.4%.
For O=C(CCl)Nc1ccc2c(c1)C(=O)c1ccc(NC(=O)CCl)cc1C2=O, the growth inhibition was 6.3%.
In the case of CC(=O)Cc1cc(-c2cc(CC(C)=O)[nH]n2)n[nH]1, the growth inhibition is reported as -45.1%.
Molecule CCCC(C)OCC(=O)O (stereo unspecified) has a growth inhibition of 31.6%.
For CC(=O)Oc1ccc(Br)cc1C(=O)O, the growth inhibition was -15.2%.
Work on CN(C)C(=O)Oc1cccc([N+](C)(C)C)c1 yielded a growth inhibition of -1.5%.
With N#CCCc1ccc(O)cc1 the growth inhibition was -25.1%.
Molecule CCOc1ccc(Br)cc1/C=N\N=C\c1cc(Br)ccc1OCC has a growth inhibition of -9.15%.
Cc1ccccc1N=C(c1ccccc1)C1C(=O)c2ccccc2C1=O gave a growth inhibition of -20.6%.
Cc1ccc(O)c(C(=O)c2ccccc2)c1 showed a growth inhibition of 4.3%.
Molecule O=C1NC(=O)C2C(=O)NC(=O)C1C21CCc2ccccc21 (stereo unspecified) has a growth inhibition of -8.5%.
Molecule O=C(/C=C\c1ccc(O)cc1)c1ccccc1 has a growth inhibition of 15.9%.
CC1SC(N)=NC1=O (stereo unspecified) gave a growth inhibition of 12.8%.
With O=C1OC(=O)C2C1C1(Cl)C(Cl)=C(Cl)C2(Cl)C2C(=O)OC(=O)C21 (stereo unspecified) the growth inhibition was 2.45%.
Work on CC(C)CCCC(=O)O yielded a growth inhibition of -9.7%.
Molecule O=S(=O)(O)c1ccc(O)c2ccccc12 has a growth inhibition of -12.6%.
COc1ccc(C2OC(N)=C(O)C2=O)cc1OC (stereo unspecified) showed a growth inhibition of -4.25%.
Molecule Cc1cc(O)ccc1O has a growth inhibition of 31%.
For N#Cc1c(N)sc(=S)c2c1CCCC2, the growth inhibition was 9.65%.
Nc1ccc(N)c([N+](=O)[O-])c1 showed a growth inhibition of -30.9%.
CC1(C)OC(=O)C(c2ccsc2)C(=O)O1 showed a growth inhibition of -6.25%.
With C[N+](C)=c1ccc2nc3c(cc(Nc4ccccc4)c4ccccc43)oc-2c1 the growth inhibition was 20.1%.
Molecule O=C(O)C(O)c1ccccc1 (stereo unspecified) has a growth inhibition of 20.2%.
Work on COCCOCCCl yielded a growth inhibition of 10%.
With COc1cccc(Sc2ccc([N+](=O)[O-])c3no[n+]([O-])c23)c1 the growth inhibition was 81.5% (active).
Molecule CCCCC1(CC)COC(CCC)OC1 (stereo unspecified) has a growth inhibition of 26.4%.
With CC(=O)Nc1cccc(NC(C)=O)n1 the growth inhibition was 6.25%.

Test: NCI Yeast Anticancer Drug Screen. Data for the mec2-1 strain (AID 157)
Details: S. cerevisiae mec2-1 strain, at 50.0 µM, hits give high values
Procedure, shortened: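 Test agents were screened against the mec2-1 yeast strain, with defined DNA repair or cell cycle alteration. Growth was scored as inhibition against vehicle-only controls.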
Molecule CN(C)C(C)(C)CC(C)(C)C has a growth inhibition of 4%.
Molecule COc1ccccc1N=Nc1c(O)ccc2cc(S(=O)(=O)O)ccc12 has a growth inhibition of 6.9%.
Work on Sc1ccc(Nc2c3ccccc3nc3ccccc23)cc1 yielded a growth inhibition of 33.6%.
For CN(C)CCN(C)CC(C)(C)C(=O)/C=C/c1ccc(Cl)cc1, the growth inhibition was 3%.
With OCC(O)C(O)C(O)C(O)/C=N/O (stereo unspecified) the growth inhibition was 0.7%.
In the case of O=C(CC(=O)c1ccccc1O)c1ccccc1, the growth inhibition is reported as 43.1%.
Cc1cccc([N+](=O)[O-])c1Cl gave a growth inhibition of -72.5%.
Work on CCN(CC)CCNc1ccc(CO)c2sc3ccccc3c(=O)c12 yielded a growth inhibition of -28.1%.
In the case of CC1CCC(C(=O)O)N1 (stereo unspecified), the growth inhibition is reported as 6.5%.
With CC(C)(N)COS(=O)(=O)O the growth inhibition was -14.1%.
Oc1ccccc1O showed a growth inhibition of 6.7%.
Molecule CCCCN(CCCC)CCCO has a growth inhibition of -24.5%.
Work on O=C(CCl)Nc1ccc2c(c1)C(=O)c1ccc(NC(=O)CCl)cc1C2=O yielded a growth inhibition of -4.85%.
Molecule CC(=O)Cc1cc(-c2cc(CC(C)=O)[nH]n2)n[nH]1 has a growth inhibition of -22.1%.
CCCC(C)OCC(=O)O (stereo unspecified) gave a growth inhibition of -3.4%.
Molecule CC(=O)Oc1ccc(Br)cc1C(=O)O has a growth inhibition of -24.2%.
CN(C)C(=O)Oc1cccc([N+](C)(C)C)c1 gave a growth inhibition of -8.2%.
N#CCCc1ccc(O)cc1 showed a growth inhibition of -44.2%.
With CCOc1ccc(Br)cc1/C=N\N=C\c1cc(Br)ccc1OCC the growth inhibition was -29.2%.
For Cc1ccccc1N=C(c1ccccc1)C1C(=O)c2ccccc2C1=O, the growth inhibition was 19.4%.
Work on Cc1ccc(O)c(C(=O)c2ccccc2)c1 yielded a growth inhibition of -16.7%.
Work on O=C1NC(=O)C2C(=O)NC(=O)C1C21CCc2ccccc21 (stereo unspecified) yielded a growth inhibition of -16.6%.
For O=C(/C=C\c1ccc(O)cc1)c1ccccc1, the growth inhibition was -14.3%.
CC1SC(N)=NC1=O (stereo unspecified) showed a growth inhibition of -6.7%.
O=C1OC(=O)C2C1C1(Cl)C(Cl)=C(Cl)C2(Cl)C2C(=O)OC(=O)C21 (stereo unspecified) showed a growth inhibition of 12.4%.
Work on CC(C)CCCC(=O)O yielded a growth inhibition of -7.5%.
Work on O=S(=O)(O)c1ccc(O)c2ccccc12 yielded a growth inhibition of 19.4%.
Molecule COc1ccc(C2OC(N)=C(O)C2=O)cc1OC (stereo unspecified) has a growth inhibition of -23.1%.
Cc1cc(O)ccc1O gave a growth inhibition of 25.1%.
N#Cc1c(N)sc(=S)c2c1CCCC2 showed a growth inhibition of 9.85%.
Molecule Nc1ccc(N)c([N+](=O)[O-])c1 has a growth inhibition of -17.8%.
With CC1(C)OC(=O)C(c2ccsc2)C(=O)O1 the growth inhibition was -9.35%.
In the case of C[N+](C)=c1ccc2nc3c(cc(Nc4ccccc4)c4ccccc43)oc-2c1, the growth inhibition is reported as 49.6%.
O=C(O)C(O)c1ccccc1 (stereo unspecified) gave a growth inhibition of -7.65%.
Work on COCCOCCCl yielded a growth inhibition of -19.3%.
In the case of COc1cccc(Sc2ccc([N+](=O)[O-])c3no[n+]([O-])c23)c1, the growth inhibition is reported as 91.7% (active).
CCCCC1(CC)COC(CCC)OC1 (stereo unspecified) gave a growth inhibition of 2.15%.
Molecule CC(=O)Nc1cccc(NC(C)=O)n1 has a growth inhibition of 10.8%.
